Values joined by “and” are separate entries in the source; they are usually repeats but may differ in a detail not shown here. Equal values may be shown once. The campaign covered roughly 5,500 compounds. About 2,000 (36%) were called active. Roughly 18% stayed inconclusive and do not appear here. No stated cut-off is given here; in the data, active means normalized growth mostly below about 0.91 (no sharp cut-off); inconclusive means no clear call, values can overlap the other calls; inactive means mostly above about 0.92. The list shows a part of the results.
Experiment: chemical genetic growth profiling, strain panel (AID 1159580);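 further: tested at 20 µM; growth read once vehicle control cultures reached saturation at 30 °C; 1 = growth at the plate median or of vehicle wells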
Settings: growth OD

Measured: normalized growth

O=C(OCC(O)CO)c1ccccc1Nc1ccnc2cc(Cl)ccc12 (configuration not stated)
inactive: S. cerevisiae deletion strains, locus YAL013W, strain DEP1, stronger effect = lower value 0.996 | S. cerevisiae deletion strains, locus YBR021W, strain FUR4, stronger effect = lower value 1.01 | S. cerevisiae deletion strains, locus YBR229C, strain ROT2, stronger effect = lower value 0.994 | S. cerevisiae deletion strains, locus YCL029C, strain bik1, stronger effect = lower value 0.961 | S. cerevisiae deletion strains, locus YDL035C, strain GPR1, stronger effect = lower value 1.01 | S. cerevisiae deletion strains, locus YDL074C, strain BRE1, stronger effect = lower value 0.978 | S. cerevisiae deletion strains, locus YDL101C, strain DUN1, stronger effect = lower value 0.98 | S. cerevisiae deletion strains, locus YDL134C, strain PPH21, stronger effect = lower value 0.999 | S. cerevisiae deletion strains, locus YDL185W, strain tfp1, stronger effect = lower value 0.978 | S. cerevisiae deletion strains, locus YDL192W, strain arf1, stronger effect = lower value 0.99 | S. cerevisiae deletion strains, locus YDR101C, strain arx1, stronger effect = lower value 0.988 | S. cerevisiae deletion strains, locus YDR150W, strain NUM1, stronger effect = lower value 0.98 | S. cerevisiae deletion strains, locus YDR162C, strain NBP2, stronger effect = lower value 0.992 | S. cerevisiae deletion strains, locus YDR318W, strain mcm21, stronger effect = lower value 0.977 | S. cerevisiae deletion strains, locus YDR388W, stronger effect = lower value 0.997 | S. cerevisiae deletion strains, locus YDR502C, strain sam2, stronger effect = lower value 0.975 | S. cerevisiae deletion strains, locus YEL061C, strain CIN8, stronger effect = lower value 0.997 | S. cerevisiae deletion strains, locus YER110C, stronger effect = lower value 0.978 | S. cerevisiae deletion strains, locus YER155C, strain BEM2, stronger effect = lower value 0.988 | S. cerevisiae deletion strains, locus YER167W, strain BCK2, stronger effect = lower value 0.986 | S. cerevisiae deletion strains, locus YGL078C, strain dbp3, stronger effect = lower value 0.995 | S. cerevisiae deletion strains, locus YGL086W, strain mad1, stronger effect = lower value 0.999 | S. cerevisiae deletion strains, locus YGL248W, strain PDE1, stronger effect = lower value 0.983 | S. cerevisiae deletion strains, locus YGR078C, strain PAC10, stronger effect = lower value 0.962 | S. cerevisiae deletion strains, locus YGR135W, strain pre9, stronger effect = lower value 0.974 | S. cerevisiae deletion strains, locus YGR229C, strain SMI1, stronger effect = lower value 0.981 | S. cerevisiae deletion strains, locus YGR252W, strain gcn5, stronger effect = lower value 1.06 | S. cerevisiae deletion strains, locus YHR030C, strain SLT2, stronger effect = lower value 0.991 and 0.957 | S. cerevisiae deletion strains, locus YHR079C, strain IRE1 (second series), stronger effect = lower value 0.989 | S. cerevisiae deletion strains, locus YHR079C, strain IRE1, stronger effect = lower value 0.969 | S. cerevisiae deletion strains, locus YHR094C, strain hxt1, stronger effect = lower value 0.979 | S. cerevisiae deletion strains, locus YHR129C, strain ARP1, stronger effect = lower value 0.981 | S. cerevisiae deletion strains, locus YHR200W, strain rpn10, stronger effect = lower value 0.987 | S. cerevisiae deletion strains, locus YIL066C, strain RNR3, stronger effect = lower value 0.98 | S. cerevisiae deletion strains, locus YIL073C, strain SPO22, stronger effect = lower value 0.925 | S. cerevisiae deletion strains, locus YIL125W, strain kgd1, stronger effect = lower value 0.991 | S. cerevisiae deletion strains, locus YIR030C, strain dcg1, stronger effect = lower value 0.988 | S. cerevisiae deletion strains, locus YJL095W, strain BCK1, stronger effect = lower value 0.943 and 0.974 | S. cerevisiae deletion strains, locus YJL134W, strain LCB3, stronger effect = lower value 0.993 | S. cerevisiae deletion strains, locus YJL168C, strain set2, stronger effect = lower value 0.995 | S. cerevisiae deletion strains, locus YJL187C, strain SWE1 (second series), stronger effect = lower value 0.936 | S. cerevisiae deletion strains, locus YJR043C, strain POL32, stronger effect = lower value 0.982 | S. cerevisiae deletion strains, locus YJR066W, strain TOR1, stronger effect = lower value 0.912 | S. cerevisiae deletion strains, locus YJR075W, strain HOC1, stronger effect = lower value 0.978 | S. cerevisiae deletion strains, locus YKL009W, strain mrt4, stronger effect = lower value 0.968 | S. cerevisiae deletion strains, locus YKL068W, stronger effect = lower value 0.987 | S. cerevisiae deletion strains, locus YKL085W, strain MDH1 (second series), stronger effect = lower value 0.975 | S. cerevisiae deletion strains, locus YKL085W, strain MDH1, stronger effect = lower value 0.975 | S. cerevisiae deletion strains, locus YKL190W, strain CNB1, stronger effect = lower value 0.984 | S. cerevisiae deletion strains, locus YKR001C, strain vps1, stronger effect = lower value 0.99 | S. cerevisiae deletion strains, locus YLR039C, strain RIC1, stronger effect = lower value 1.01 | S. cerevisiae deletion strains, locus YLR058C, strain SHM2, stronger effect = lower value 0.986 | S. cerevisiae deletion strains, locus YLR102C, strain apc9, stronger effect = lower value 0.992 | S. cerevisiae deletion strains, locus YLR113W, strain HOG1, stronger effect = lower value 1.01 | S. cerevisiae deletion strains, locus YLR262C, strain YPT6, stronger effect = lower value 1.03 | S. cerevisiae deletion strains, locus YLR268W, strain sec22, stronger effect = lower value 0.918 | S. cerevisiae deletion strains, locus YLR330W, strain CHS5, stronger effect = lower value 0.988 | S. cerevisiae deletion strains, locus YLR342W, strain FKS1 (second series), stronger effect = lower value 1.05 | S. cerevisiae deletion strains, locus YLR371W, strain rom2, stronger effect = lower value 0.985 | S. cerevisiae deletion strains, locus YLR418C, strain cdc73, stronger effect = lower value 0.924 | S. cerevisiae deletion strains, locus YML016C, strain PPZ1, stronger effect = lower value 0.999 | S. cerevisiae deletion strains, locus YML032C, strain rad52, stronger effect = lower value 0.971 | S. cerevisiae deletion strains, locus YML124C, strain tub3, stronger effect = lower value 0.988 | S. cerevisiae deletion strains, locus YMR078C, strain ctf18, stronger effect = lower value 0.99 | S. cerevisiae deletion strains, locus YMR223W, strain ubp8, stronger effect = lower value 1.01 | S. cerevisiae deletion strains, locus YMR263W, strain SAP30, stronger effect = lower value 0.976 | S. cerevisiae deletion strains, locus YMR307W, strain GAS1, stronger effect = lower value 0.984 | S. cerevisiae deletion strains, locus YNL067W, strain RPL9B, stronger effect = lower value 0.968 | S. cerevisiae deletion strains, locus YNL128W, strain TEP1, stronger effect = lower value 0.975 | S. cerevisiae deletion strains, locus YNL153C, strain GIM3, stronger effect = lower value 0.976 | S. cerevisiae deletion strains, locus YNL183C, strain NPR1, stronger effect = lower value 0.899 | S. cerevisiae deletion strains, locus YNL233W, strain BNI4, stronger effect = lower value 0.974 | S. cerevisiae deletion strains, locus YNL250W, strain rad50, stronger effect = lower value 0.969 | S. cerevisiae deletion strains, locus YNL271C, strain bni1, stronger effect = lower value 0.987 | S. cerevisiae deletion strains, locus YNL298W, strain CLA4, stronger effect = lower value 0.993 | S. cerevisiae deletion strains, locus YNL307C, strain MCK1, stronger effect = lower value 0.983 | S. cerevisiae deletion strains, locus YNL322C, strain KRE1, stronger effect = lower value 0.988 | S. cerevisiae deletion strains, locus YNR052C, strain pop2, stronger effect = lower value 1.01 | S. cerevisiae deletion strains, locus YOL006C, strain TOP1, stronger effect = lower value 0.929 | S. cerevisiae deletion strains, locus YOL012C, strain htz1 1.65 | S. cerevisiae deletion strains, locus YOL147C, strain pex11, stronger effect = lower value 0.98 | S. cerevisiae deletion strains, locus YOR061W, strain CKA2, stronger effect = lower value 0.99 | S. cerevisiae deletion strains, locus YOR069W, strain VPS5, stronger effect = lower value 0.996 | S. cerevisiae deletion strains, locus YOR136W, strain idh2, stronger effect = lower value 0.998 | S. cerevisiae deletion strains, locus YOR144C, strain elg1, stronger effect = lower value 0.993 | S. cerevisiae deletion strains, locus YOR184W, strain ser1, stronger effect = lower value 0.954 | S. cerevisiae deletion strains, locus YOR231W, strain MKK1, stronger effect = lower value 0.983 | S. cerevisiae deletion strains, locus YOR316C, strain cot1, stronger effect = lower value 0.982 | S. cerevisiae deletion strains, locus YPL055C, strain LGE1, stronger effect = lower value 0.938 | S. cerevisiae deletion strains, locus YPL241C, strain CIN2, stronger effect = lower value 0.991 | S. cerevisiae deletion strains, locus YPL256C, strain CLN2, stronger effect = lower value 0.927 | S. cerevisiae deletion strains, locus YPR119W, strain clb2, stronger effect = lower value 0.99 | S. cerevisiae deletion strains, locus YPR141C, strain kar3, stronger effect = lower value 0.97 | S. cerevisiae deletion strains, locus YPR163C, strain tif3, stronger effect = lower value 0.979 | S. cerevisiae deletion strains, locus YPR167C, strain met16, stronger effect = lower value 0.989 | S. cerevisiae deletion strains, strain wtn01, stronger effect = lower value 0.98 | S. cerevisiae strains, strain wild type, stronger effect = lower value 0.991
